According to the supplement of paper PMC11732987, “Enantioselective OTUD7B fragment discovery through chemoproteomics screening and high-throughput optimisation” (Communications Chemistry, 2025):

How the values were obtained:
Test in all cases: log2 ratio of Biotin-Ahx-Ub-VS probe labelling (fragment/DMSO); higher = less target engagement (more negative = stronger competition), active = hit call of the paper (q ≤ 0.05, log2 ratio ≤ -1)
Conditions in all cases: compound concentration: 200 uM; treatment time: 3 h
USP19 = molecular target: T1, USP19 (UniProt O94966)
T1 sequence (whole entry): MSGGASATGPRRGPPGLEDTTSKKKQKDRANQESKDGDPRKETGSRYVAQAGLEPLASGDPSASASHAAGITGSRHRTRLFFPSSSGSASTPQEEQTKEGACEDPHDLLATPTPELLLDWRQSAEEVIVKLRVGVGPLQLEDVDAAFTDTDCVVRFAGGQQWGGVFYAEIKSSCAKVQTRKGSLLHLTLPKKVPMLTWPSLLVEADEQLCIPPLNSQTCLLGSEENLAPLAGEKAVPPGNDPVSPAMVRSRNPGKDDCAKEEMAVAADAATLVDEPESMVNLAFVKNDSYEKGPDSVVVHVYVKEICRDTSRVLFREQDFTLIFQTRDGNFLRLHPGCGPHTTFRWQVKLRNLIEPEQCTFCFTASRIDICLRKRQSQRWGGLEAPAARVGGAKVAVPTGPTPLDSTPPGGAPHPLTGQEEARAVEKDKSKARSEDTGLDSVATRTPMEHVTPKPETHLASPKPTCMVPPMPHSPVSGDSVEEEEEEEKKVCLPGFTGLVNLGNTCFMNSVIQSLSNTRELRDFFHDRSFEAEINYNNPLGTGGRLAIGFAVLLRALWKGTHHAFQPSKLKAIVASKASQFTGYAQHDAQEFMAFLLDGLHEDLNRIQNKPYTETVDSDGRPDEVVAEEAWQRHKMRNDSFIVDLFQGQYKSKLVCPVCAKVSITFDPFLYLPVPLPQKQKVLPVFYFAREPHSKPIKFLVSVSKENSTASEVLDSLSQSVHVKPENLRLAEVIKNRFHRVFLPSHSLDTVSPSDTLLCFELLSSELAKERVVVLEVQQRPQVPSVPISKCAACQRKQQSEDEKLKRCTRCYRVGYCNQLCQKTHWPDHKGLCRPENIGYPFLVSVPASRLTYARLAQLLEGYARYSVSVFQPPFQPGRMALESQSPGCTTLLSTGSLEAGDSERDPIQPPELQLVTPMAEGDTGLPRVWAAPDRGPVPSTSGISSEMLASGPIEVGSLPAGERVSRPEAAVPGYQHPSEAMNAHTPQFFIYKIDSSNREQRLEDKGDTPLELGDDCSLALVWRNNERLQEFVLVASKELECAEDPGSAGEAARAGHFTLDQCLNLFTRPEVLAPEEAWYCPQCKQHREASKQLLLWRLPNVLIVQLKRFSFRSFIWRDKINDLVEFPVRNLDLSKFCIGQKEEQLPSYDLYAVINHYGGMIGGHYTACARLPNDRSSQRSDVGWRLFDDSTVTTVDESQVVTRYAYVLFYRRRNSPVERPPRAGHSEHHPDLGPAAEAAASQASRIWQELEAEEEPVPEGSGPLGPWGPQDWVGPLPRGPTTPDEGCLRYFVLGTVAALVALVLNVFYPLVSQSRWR
Method in brief: (§1)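 Using Biotin-Ahx-Ub-VS at 0.5 µM final for 1 h, DUBs were labelled in HEK293T lysate (495 µg per sample) that had first been treated in triplicate with fragment at 200 µM or vehicle for 3 h. NeutrAvidin enrichment, LysC and trypsin digestion and diaPASEF LC-MS/MS followed. Spectronaut label-free quantities were global-median-normalised. Values are average log2 fragment/vehicle ratios by unpaired t-test, using proteins with ≥2 unique peptides.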

USP22 = molecular target: T2, USP22 (UniProt Q9UPT9)
T2 sequence (whole entry): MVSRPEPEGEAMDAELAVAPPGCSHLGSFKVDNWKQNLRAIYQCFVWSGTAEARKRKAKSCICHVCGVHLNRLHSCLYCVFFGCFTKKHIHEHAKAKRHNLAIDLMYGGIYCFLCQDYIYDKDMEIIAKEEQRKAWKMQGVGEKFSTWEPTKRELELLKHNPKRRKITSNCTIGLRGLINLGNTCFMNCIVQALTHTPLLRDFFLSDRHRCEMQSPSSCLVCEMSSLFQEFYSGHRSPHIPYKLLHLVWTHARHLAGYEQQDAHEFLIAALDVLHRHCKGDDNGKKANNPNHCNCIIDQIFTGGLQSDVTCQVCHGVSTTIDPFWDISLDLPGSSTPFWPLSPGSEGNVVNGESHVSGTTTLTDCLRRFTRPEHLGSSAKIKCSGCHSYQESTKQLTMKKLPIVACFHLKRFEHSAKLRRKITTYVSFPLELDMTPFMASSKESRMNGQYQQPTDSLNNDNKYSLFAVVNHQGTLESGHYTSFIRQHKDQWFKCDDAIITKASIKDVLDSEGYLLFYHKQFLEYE
Method in brief: as §1

USP24 = USP24 (UniProt Q9UPU5)
Method in brief: as §1

USP25 = molecular target: T3, USP25 (UniProt Q9UHP3)
T3 sequence (whole entry): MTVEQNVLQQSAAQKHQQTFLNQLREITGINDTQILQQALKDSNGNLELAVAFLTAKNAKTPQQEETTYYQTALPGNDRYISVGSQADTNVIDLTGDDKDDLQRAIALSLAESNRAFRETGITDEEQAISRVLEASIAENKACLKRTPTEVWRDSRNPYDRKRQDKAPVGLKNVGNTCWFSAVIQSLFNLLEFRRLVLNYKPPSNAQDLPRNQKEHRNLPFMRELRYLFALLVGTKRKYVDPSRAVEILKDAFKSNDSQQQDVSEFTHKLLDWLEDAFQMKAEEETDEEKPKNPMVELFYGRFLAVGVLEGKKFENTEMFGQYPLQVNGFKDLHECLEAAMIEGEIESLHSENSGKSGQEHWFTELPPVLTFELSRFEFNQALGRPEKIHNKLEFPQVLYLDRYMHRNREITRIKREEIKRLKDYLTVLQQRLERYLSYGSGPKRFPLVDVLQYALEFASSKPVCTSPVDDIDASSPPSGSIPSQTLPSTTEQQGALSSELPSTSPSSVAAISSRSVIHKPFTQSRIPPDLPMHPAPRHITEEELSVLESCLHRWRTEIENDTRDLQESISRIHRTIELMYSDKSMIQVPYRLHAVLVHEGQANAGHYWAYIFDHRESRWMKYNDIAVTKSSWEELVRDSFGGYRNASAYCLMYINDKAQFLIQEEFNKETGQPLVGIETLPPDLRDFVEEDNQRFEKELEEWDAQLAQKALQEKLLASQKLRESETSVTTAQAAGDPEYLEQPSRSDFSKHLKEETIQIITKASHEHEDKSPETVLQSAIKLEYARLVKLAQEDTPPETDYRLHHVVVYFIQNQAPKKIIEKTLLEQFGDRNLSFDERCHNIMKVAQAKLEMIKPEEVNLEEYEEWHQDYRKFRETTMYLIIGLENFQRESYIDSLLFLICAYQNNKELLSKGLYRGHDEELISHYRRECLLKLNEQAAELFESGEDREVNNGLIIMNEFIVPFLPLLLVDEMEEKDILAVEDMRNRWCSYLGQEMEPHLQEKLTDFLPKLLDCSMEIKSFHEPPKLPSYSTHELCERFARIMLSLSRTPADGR
Method in brief: as §1

USP28 = molecular target: T4, USP28 (UniProt Q96RU2)
T4 sequence (whole entry): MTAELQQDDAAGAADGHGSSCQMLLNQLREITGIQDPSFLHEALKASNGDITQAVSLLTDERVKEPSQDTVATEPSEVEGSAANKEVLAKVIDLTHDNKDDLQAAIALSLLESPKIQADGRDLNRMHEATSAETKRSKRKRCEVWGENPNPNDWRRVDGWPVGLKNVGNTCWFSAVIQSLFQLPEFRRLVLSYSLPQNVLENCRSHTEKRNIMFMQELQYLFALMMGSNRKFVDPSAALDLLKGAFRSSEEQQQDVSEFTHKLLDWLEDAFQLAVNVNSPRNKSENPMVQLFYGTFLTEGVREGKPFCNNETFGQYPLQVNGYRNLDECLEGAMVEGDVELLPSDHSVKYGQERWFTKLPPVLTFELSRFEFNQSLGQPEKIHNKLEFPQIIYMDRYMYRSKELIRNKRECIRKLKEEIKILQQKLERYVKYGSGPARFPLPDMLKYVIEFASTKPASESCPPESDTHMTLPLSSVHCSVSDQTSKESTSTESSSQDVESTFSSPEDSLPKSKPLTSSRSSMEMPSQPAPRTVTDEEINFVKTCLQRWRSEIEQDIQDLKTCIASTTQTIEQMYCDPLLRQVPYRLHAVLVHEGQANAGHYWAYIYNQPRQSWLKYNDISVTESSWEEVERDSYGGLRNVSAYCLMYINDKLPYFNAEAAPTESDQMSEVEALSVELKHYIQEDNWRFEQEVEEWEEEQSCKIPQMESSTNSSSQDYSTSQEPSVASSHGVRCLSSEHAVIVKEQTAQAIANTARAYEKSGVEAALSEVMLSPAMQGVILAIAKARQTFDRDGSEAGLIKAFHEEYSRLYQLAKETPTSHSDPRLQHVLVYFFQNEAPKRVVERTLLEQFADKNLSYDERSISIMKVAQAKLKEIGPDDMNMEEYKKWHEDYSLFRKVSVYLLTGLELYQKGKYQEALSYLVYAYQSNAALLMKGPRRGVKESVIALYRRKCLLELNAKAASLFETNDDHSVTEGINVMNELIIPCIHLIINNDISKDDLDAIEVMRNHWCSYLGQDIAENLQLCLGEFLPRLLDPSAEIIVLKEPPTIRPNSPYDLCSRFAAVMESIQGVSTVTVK
Method in brief: as §1

Measured: log2 ratio of Biotin-Ahx-Ub-VS probe labelling

Sequence of USP24 (Q9UPU5 whole entry): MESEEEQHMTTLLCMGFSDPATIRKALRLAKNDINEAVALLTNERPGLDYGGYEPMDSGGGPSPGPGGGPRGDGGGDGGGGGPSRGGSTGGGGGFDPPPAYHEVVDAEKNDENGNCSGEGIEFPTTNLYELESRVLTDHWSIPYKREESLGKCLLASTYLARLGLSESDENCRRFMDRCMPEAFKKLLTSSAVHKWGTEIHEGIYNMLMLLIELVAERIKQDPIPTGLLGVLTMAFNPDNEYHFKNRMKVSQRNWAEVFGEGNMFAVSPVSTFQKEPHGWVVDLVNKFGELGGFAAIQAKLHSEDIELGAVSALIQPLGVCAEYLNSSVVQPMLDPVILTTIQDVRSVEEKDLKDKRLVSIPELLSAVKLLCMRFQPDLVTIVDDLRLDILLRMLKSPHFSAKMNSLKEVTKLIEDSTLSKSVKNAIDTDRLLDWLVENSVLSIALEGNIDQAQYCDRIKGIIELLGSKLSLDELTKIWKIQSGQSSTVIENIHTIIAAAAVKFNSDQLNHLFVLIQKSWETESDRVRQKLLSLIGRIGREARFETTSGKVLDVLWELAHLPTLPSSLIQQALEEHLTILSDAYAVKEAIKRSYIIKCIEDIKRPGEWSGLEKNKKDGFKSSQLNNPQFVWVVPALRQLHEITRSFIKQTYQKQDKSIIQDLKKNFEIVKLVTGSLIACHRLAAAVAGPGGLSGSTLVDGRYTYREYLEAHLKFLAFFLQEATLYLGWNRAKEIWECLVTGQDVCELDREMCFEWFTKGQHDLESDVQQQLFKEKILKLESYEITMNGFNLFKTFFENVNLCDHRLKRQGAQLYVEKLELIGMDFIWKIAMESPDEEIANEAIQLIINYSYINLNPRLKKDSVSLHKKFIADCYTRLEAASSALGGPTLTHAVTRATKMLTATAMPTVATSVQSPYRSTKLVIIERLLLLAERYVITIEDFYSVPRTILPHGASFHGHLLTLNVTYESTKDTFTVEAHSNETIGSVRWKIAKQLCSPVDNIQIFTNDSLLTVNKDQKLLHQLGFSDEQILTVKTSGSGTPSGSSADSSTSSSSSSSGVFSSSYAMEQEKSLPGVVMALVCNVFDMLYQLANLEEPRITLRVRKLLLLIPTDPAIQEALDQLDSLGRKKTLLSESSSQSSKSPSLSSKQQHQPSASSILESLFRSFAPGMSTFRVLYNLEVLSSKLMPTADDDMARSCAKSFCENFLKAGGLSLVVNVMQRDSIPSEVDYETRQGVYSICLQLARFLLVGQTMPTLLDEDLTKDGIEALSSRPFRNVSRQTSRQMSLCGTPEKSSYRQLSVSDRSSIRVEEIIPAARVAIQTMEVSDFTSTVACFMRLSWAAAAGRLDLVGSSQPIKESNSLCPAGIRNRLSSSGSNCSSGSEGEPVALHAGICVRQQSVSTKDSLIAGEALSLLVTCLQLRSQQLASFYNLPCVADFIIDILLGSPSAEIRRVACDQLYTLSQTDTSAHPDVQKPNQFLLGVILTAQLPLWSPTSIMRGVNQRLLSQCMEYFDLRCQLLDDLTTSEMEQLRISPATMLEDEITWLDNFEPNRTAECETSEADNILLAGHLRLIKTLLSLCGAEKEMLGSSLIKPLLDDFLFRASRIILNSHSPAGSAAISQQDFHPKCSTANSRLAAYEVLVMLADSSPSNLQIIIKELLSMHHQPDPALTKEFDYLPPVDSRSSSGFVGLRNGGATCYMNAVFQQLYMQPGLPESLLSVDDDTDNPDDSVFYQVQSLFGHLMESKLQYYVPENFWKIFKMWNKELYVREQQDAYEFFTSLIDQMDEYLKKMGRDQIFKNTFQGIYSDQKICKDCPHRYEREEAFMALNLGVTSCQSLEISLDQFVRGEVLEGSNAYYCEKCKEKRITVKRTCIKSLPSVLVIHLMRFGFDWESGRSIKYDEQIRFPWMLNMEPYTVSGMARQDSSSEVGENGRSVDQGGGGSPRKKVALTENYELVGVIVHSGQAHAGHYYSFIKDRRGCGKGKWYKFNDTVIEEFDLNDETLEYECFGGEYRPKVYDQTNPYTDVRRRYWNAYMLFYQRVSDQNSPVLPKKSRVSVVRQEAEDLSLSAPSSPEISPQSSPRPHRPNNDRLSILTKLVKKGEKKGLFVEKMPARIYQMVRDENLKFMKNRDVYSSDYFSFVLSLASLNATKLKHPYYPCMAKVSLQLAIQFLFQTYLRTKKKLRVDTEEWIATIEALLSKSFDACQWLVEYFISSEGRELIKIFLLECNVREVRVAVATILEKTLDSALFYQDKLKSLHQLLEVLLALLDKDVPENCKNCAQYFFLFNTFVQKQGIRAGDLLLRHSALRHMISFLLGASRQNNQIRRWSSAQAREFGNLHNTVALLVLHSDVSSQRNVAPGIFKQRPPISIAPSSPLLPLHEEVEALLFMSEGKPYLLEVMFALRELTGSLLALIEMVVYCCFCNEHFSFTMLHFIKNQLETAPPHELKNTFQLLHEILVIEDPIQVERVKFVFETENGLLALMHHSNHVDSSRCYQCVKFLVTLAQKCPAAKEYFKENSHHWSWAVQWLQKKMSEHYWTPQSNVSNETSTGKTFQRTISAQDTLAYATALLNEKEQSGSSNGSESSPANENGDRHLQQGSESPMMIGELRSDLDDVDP

O=C(CCl)NC1CCN(C(=O)C2CCCCC2)CC1
inactive: USP19 0.0532 | USP22 0.324 | USP24 -0.169 | USP25 -0.158 | USP28 -0.257
